Test results: PubChem BioAssay AID1159580 (chemical genetic matrix, 2015)
“And” between values parts separate entries of the source, which are not always exact repeats. Identical values can stand only once. Among all 5,500 compounds or so, about 2,000 (36%) were called active. Another 18% or so got no clear call; they are omitted. No stated cut-off is given here; in the data, active means normalized growth mostly below about 0.91 (no sharp cut-off); inconclusive means no clear call, values can overlap the other calls; inactive means mostly above about 0.92. Some of the results follow.

Experiment: chemical genetic growth profiling, strain panel (AID 1159580);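 further: tested at 20 µM; growth read once vehicle control cultures reached saturation at 30 °C; 1 = growth at the plate median or of vehicle wells; lower values mean less growth of the strain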
Conditions: S. cerevisiae deletion strains, growth OD

Measured: normalized growth

CC(=O)Nc1c(I)cc(I)c(C(=O)O)c1I
inactive: locus YAL013W, strain DEP1, active compounds read low 0.992 | locus YAL021C, strain ccr4, active compounds read low 0.986 | locus YAL026C, strain drs2, active compounds read low 0.995 | locus YAL030W, strain snc1, active compounds read low 0.978 | locus YBL061C, strain skt5, active compounds read low 0.974 | locus YBR009C, strain hhf1, active compounds read low 0.992 | locus YBR021W, strain FUR4, active compounds read low 1.02 | locus YBR023C, strain chs3, active compounds read low 0.979 | locus YBR171W, strain sec66, active compounds read low 0.967 | locus YBR229C, strain ROT2, active compounds read low 0.983 | locus YBR231C, strain swc5, active compounds read low 0.971 | locus YBR279W, strain paf1, active compounds read low 0.985 | locus YCL011C, strain gbp2, active compounds read low 0.994 | locus YCL016C, strain dcc1, active compounds read low 0.994 | locus YCL029C, strain bik1, active compounds read low 0.994 | locus YCL069W, strain vba3, active compounds read low 0.98 | locus YCR088W, strain abp1, active compounds read low 0.978 | locus YDL005C, strain med2, active compounds read low 0.967 | locus YDL035C, strain GPR1, active compounds read low 1.01 | locus YDL040C, strain nat1, active compounds read low 0.976 | locus YDL074C, strain BRE1, active compounds read low 1.02 | locus YDL101C, strain DUN1, active compounds read low 0.99 | locus YDL134C, strain PPH21, active compounds read low 0.983 | locus YDL185W, strain tfp1, active compounds read low 0.987 | locus YDL192W, strain arf1, active compounds read low 0.999 | locus YDR001C, strain nth1, active compounds read low 0.991 | locus YDR069C, strain doa4, active compounds read low 0.959 | locus YDR101C, strain arx1, active compounds read low 0.995 | locus YDR137W, strain rgp1, active compounds read low 0.967 | locus YDR150W, strain NUM1, active compounds read low 0.996 | locus YDR159W, strain sac3, active compounds read low 0.967 | locus YDR162C, strain NBP2, active compounds read low 1.02 | locus YDR195W, strain ref2 0.91 | locus YDR297W, strain sur2, active compounds read low 0.994 | locus YDR318W, strain mcm21, active compounds read low 0.995 | locus YDR334W, strain swr1, active compounds read low 0.976 | locus YDR335W, strain msn5, active compounds read low 0.988 | locus YDR388W, active compounds read low 0.988 | locus YDR392W, strain spt3, active compounds read low 1.03 | locus YDR502C, strain sam2, active compounds read low 0.996 | locus YEL003W, strain gim4, active compounds read low 0.978 | locus YEL037C, strain rad23, active compounds read low 0.975 | locus YEL061C, strain CIN8 (second series), active compounds read low 0.966 | locus YEL061C, strain CIN8, active compounds read low 0.999 | locus YER015W, strain faa2, active compounds read low 0.99 | locus YER016W, strain bim1, active compounds read low 0.979 | locus YER110C, active compounds read low 0.989 | locus YER111C, strain swi4, active compounds read low 0.981 | locus YER155C, strain BEM2 (second series), active compounds read low 0.977 | locus YER155C, strain BEM2, active compounds read low 0.986 | locus YER167W, strain BCK2, active compounds read low 0.992 | locus YFR010W, strain ubp6, active compounds read low 0.965 | locus YGL078C, strain dbp3, active compounds read low 0.995 | locus YGL086W, strain mad1, active compounds read low 0.981 | locus YGL167C, strain pmr1, active compounds read low 0.971 | locus YGL173C, strain kem1, active compounds read low 0.99 | locus YGL227W, strain vid30, active compounds read low 0.971 | locus YGL240W, strain doc1, active compounds read low 0.974 | locus YGL248W, strain PDE1, active compounds read low 0.986 | locus YGL253W, strain hxk2, active compounds read low 0.979 | locus YGR078C, strain PAC10, active compounds read low 1.05 | locus YGR135W, strain pre9, active compounds read low 0.994 | locus YGR229C, strain SMI1, active compounds read low 1.06 | locus YGR252W, strain gcn5, active compounds read low 0.986 | locus YHR013C, strain ard1, active compounds read low 0.987 | locus YHR027C, strain rpn1, active compounds read low 0.982 | locus YHR030C, strain SLT2, active compounds read low 0.991 and 1.01 | locus YHR079C, strain IRE1 (second series), active compounds read low 0.998 | locus YHR079C, strain IRE1, active compounds read low 1 | locus YHR094C, strain hxt1, active compounds read low 0.989 | locus YHR129C, strain ARP1, active compounds read low 0.991 | locus YHR142W, strain chs7, active compounds read low 0.987 | locus YHR200W, strain rpn10, active compounds read low 0.991 | locus YIL066C, strain RNR3, active compounds read low 1 | locus YIL073C, strain SPO22, active compounds read low 1.01 | locus YIL125W, strain kgd1, active compounds read low 0.992 | locus YIR030C, strain dcg1, active compounds read low 0.992 | locus YJL092W, strain hpr5, active compounds read low 0.973 | locus YJL095W, strain BCK1 (second series), active compounds read low 0.978 | locus YJL095W, strain BCK1, active compounds read low 1.01 | locus YJL115W, strain asf1, active compounds read low 0.963 | locus YJL129C, strain trk1, active compounds read low 0.946 | locus YJL134W, strain LCB3, active compounds read low 0.994 | locus YJL154C, strain vps35, active compounds read low 0.964 | locus YJL164C, strain tpk1, active compounds read low 0.995 | locus YJL166W, strain qcr8, active compounds read low 0.971 | locus YJL168C, strain set2, active compounds read low 0.99 | locus YJL187C, strain SWE1 (second series), active compounds read low 0.995 | locus YJL187C, strain SWE1, active compounds read low 0.983 | locus YJR043C, strain POL32, active compounds read low 1.03 | locus YJR066W, strain TOR1, active compounds read low 0.963
